Experimental findings from PubChem BioAssay are described below.

The structures appear in SMILES notation.

A short description of the experiment: small-molecule microarray binders of probe aCHRDL2, primary screen, biochemical, biotinylated probe, 635/667 nm fluorescence (AID 1100). The settings on record: higher = more signal.
Take `O=C1CCCC(C2=CCCCC2=O)C1` (stereo unspecified): the composite z-score is -0.766. For `Cn1c(=O)n2n(c1=O)[C@H]1[C@H](O)[C@@H]3O[C@@H]3C(=NOCc3ccccc3)[C@H]1CC2` the value was -0.374. Regarding `CO[C@H](C1CCCCC1)[C@H](C)C=CCC(=O)OCCCc1ccccc1`, the composite z-score is -0.708.

`COC(=O)[C@H](C)NC(=O)CCC1CC(OC(=O)NCc2ccc3c(c2)OCO3)CC2(CCCC(COC(=O)NCC(c3ccccc3)c3ccccc3)O2)O1` (stereo partly specified): the composite z-score is -0.845. `O=c1n(-c2ccccc2)c(=O)n2n1CC[C@@H]1C(=NOCc3ccccc3)[C@H]3O[C@H]3[C@@H](O)[C@@H]12` registered a composite z-score of -0.393.

Compound `COC(=O)[C@H]1[C@@H](O)[C@@]2(O)c3ccccc3O[C@@]2(c2ccccc2)[C@@H]1c1ccccc1` gave a composite z-score of -0.535. Under `COC(=O)CC=C[C@@H](C)[C@@H](C=NOC(C)CN1CCCc2nc(C)c(C)cc21)OC` (stereo partly specified) stands -0.472. As for `COC(=O)[C@H](C)NC(=O)CCC1CC(OC(=O)NCCc2ccc(F)cc2)CC2(CCCC(COC(=O)NCc3cccc(C(F)(F)F)c3)O2)O1` (stereo partly specified), the composite z-score is -0.623. On to `Cc1ccc(S(=O)(=O)N[C@H]2COC(=O)CC=C[C@H](C)[C@@H](NS(=O)(=O)c3ccc(C)cc3)COC(=O)CC=C[C@@H]2C)cc1`, for which the composite z-score was -0.588.

The compound `CON=C1[C@H]2CCn3c(=O)n(-c4ccccc4)c(=O)n3[C@H]2[C@H](O)[C@@H]2O[C@H]12` returned a composite z-score of -0.67. Take `C#CCCCON=C1C[C@@H](O)[C@@H](O)[C@@H]2[C@@H]3C(=O)N(C(C)(C)C)C(=O)[C@@H]3CC[C@@H]12`: the composite z-score is 1.28. Under `CO[C@H]1COC(=O)CC=C[C@@H](C)[C@H](NS(=O)(=O)c2ccc(C)cc2)COC(=O)CCC[C@@H]1C` stands -0.689; under `COc1ccc(COC(=O)NN=C2C[C@@H](O)[C@@H](O)[C@@H]3[C@@H]4C(=O)N(c5ccc(F)cc5F)C(=O)[C@@H]4CC[C@H]23)cc1`, 1.22; under `COc1ccc(O[C@H]2C=C[C@@H](c3ccccc3)O[C@@H]2COC(=O)CCC(C)=NOC[C@@H](O)[C@H]2O[C@@H]3OC(C)(C)O[C@@H]3[C@H]2O)cc1`, -0.633. In turn, `CO[C@H]1COC(=O)CC=C[C@H](C)[C@@H](OC)COC(=O)[C@H](C)COC(=O)CC=C[C@@H]1C` gave a composite z-score of -1.53. For the compound `CCOC(=O)C1=NO[C@]2(C=C(Br)C3(OCCCO3)[C@H]3O[C@H]32)C1`, the composite z-score is -0.274. `Cc1cc2c(nc1C)CCCCN2CC(C)ON=C1[C@H]2CCn3c(=O)n(-c4ccccc4)c(=O)n3[C@H]2[C@H](O)[C@@H]2O[C@H]12` (stereo partly specified) displayed a composite z-score of -0.0869. `COc1ccc(O[C@H]2C=C[C@@H](c3ccccc3)O[C@@H]2COC(=O)CCC(C)=NO[C@@H]2O[C@H](COC(C)=O)[C@@H](OC(C)=O)[C@H](OC(C)=O)[C@H]2OC(C)=O)cc1` showed a composite z-score of -0.374.

In the case of `Cc1cc2c(c(=O)o1)[C@@H](O)[C@H]1O[C@H]1C2=O`, the composite z-score is -0.699. For the compound `CCOC(=O)CCN1C(=O)[C@H]2[C@H]3[C@H](O)[C@H](O)CC(=NNC(=O)OCc4ccccc4)[C@@H]3CC[C@H]2C1=O`, the composite z-score was -0.201. As for `O=C1[C@H]2[C@H]3[C@H](O)[C@H](O)CC(=NOC[C@@H](O)COCc4ccco4)[C@@H]3CC[C@H]2C(=O)N1C[C@@H]1CCCO1`, the composite z-score was -1.2.

Compound `CC(C)CON=C1C[C@@H](O)[C@@H](O)[C@@H]2[C@@H]3C(=O)N(C[C@@H]4CCCO4)C(=O)[C@@H]3CC[C@@H]12` yielded a composite z-score of 0.0562.

For `CON=Cc1ccc(C(=O)N2[C@H](c3ccc(C)cc3)[C@@H](C)CC[C@H]2C(=O)OC)cc1`, the composite z-score is -0.541. For `C[C@@H](c1ccccc1)N1C(=O)[C@H]2[C@H]3[C@H](O)[C@H](O)CC(=O)[C@H]3CC[C@H]2C1=O`, the composite z-score was -0.489. The compound `CC(C)CON=C1C[C@@H](O)[C@@H](O)[C@@H]2[C@@H]3C(=O)N(Cc4ccc5c(c4)OCO5)C(=O)[C@@H]3CC[C@H]12` displayed a composite z-score of -0.608. Consider `CCN1C(=O)[C@H]2[C@H]3[C@H](O)[C@H](O)CC(=NOCC(C)C)[C@@H]3CC[C@H]2C1=O`, for which the composite z-score was -0.672. For `CC(C)=NO[C@H](C)c1cn([C@H](CO)Cc2ccccc2)nn1` the value was -0.113; for `CCCNC(=O)OC[C@H]1O[C@H](c2ccccc2)C=C[C@@H]1Oc1ccc(OC)cc1`, -0.396; for `C[C@@H]1CC[C@H]2C(=O)O[C@@H](Cc3ccccc3)CN2[C@H]1c1ccc(Br)cc1`, -0.246. Compound `COc1ccc(O[C@H]2C=C[C@@H](c3ccccc3)O[C@@H]2CON=C(C)CCC(=O)OC[C@H]2O[C@H](c3ccccc3)C=C[C@@H]2Oc2ccc(OC)cc2)cc1` registered a composite z-score of 0.2. In turn, `O=C1[C@H]2[C@H]3[C@H](O)[C@H](O)CC(=NOCc4ccccc4)[C@@H]3CC[C@H]2C(=O)N1Cc1ccc2c(c1)OCO2` came in with a composite z-score of -0.453.

As to `COC(=O)CC=C[C@@H](C)[C@@H](C=NO[C@@H]1O[C@H](COC(C)=O)[C@@H](OC(C)=O)[C@H](OC(C)=O)[C@H]1OC(C)=O)OC`, the composite z-score is -0.463. In turn, `COc1cccc([C@H]2Oc3ccc(OC)cc3C(=NOC[C@@H](O)[C@H]3O[C@@H]4OC(C)(C)O[C@@H]4[C@H]3O)[C@@H]2O)c1` came in with a composite z-score of -0.511. Regarding `O=C1C[C@@H](O)[C@@H](O)[C@@H]2[C@@H]3C(=O)N(Cc4ccccc4)C(=O)[C@@H]3CC[C@@H]12`, the composite z-score was -0.47. For `CO[C@H]1COC(=O)CC=C[C@@H](C)[C@H](OC)COC(=O)CCC[C@@H]1C` the value was -0.791.

As for `CCN1C(=O)[C@H]2[C@H]3[C@H](O)[C@H](O)CC(=NNC(=O)OCc4ccc(OC)cc4)[C@@H]3CC[C@H]2C1=O`, the composite z-score is 0.765.
